The values below come from PubChem BioAssay.

The nature of assay [1]: small molecules captured by biotinylated probe aFSTL3 – biochemical, small-molecule microarray, fluorescence 635/667, stem cell growth factor project, primary screen (AID 1064).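 Further: measures binding of the biotinylated anti-FSTL3 antibody to printed compounds.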 Conditions: higher = more signal.
The nature of assay [2]: binders from COS7 lysate, DM2A8 probe, primary screen, torsin A project, cell lysate, small-molecule microarray, fluorescence 635/667 (AID 1065). Conditions: higher = more signal, COS7 lysate expressing mutant human TOR1A.
Assay [3] is described as follows: small molecules captured by biotinylated probe aFGF2 – biochemical, small-molecule microarray, fluorescence 635/667, stem cell growth factor project, primary screen (AID 1067).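 Further: measures binding of biotinylated aFGF2 protein to printed compounds on slides; z-score merges feature fluorescence and signal-to-noise across triplicate slides.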 Conditions: higher = more signal.
Assay [4] is described as follows: small molecules captured by biotinylated probe aFGF10 – biochemical, small-molecule microarray, fluorescence 635/667, stem cell growth factor project, primary screen (AID 1071).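 Further: score merges 667 nm spot intensity and signal to noise from triplicate slides.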 Conditions: higher = more signal.
For assay [5], the target named is Neurogenic locus notch homolog protein 2 (Homo sapiens) (UniProt Q04721). Description: small molecules binding Notch2 protein – biochemical, small-molecule microarray, 635 nm fluorescence, stem cell growth factors, primary screen (AID 1073). Conditions: higher = more signal.
In assay [6] the target is Pro-neuregulin-1, membrane-bound isoform (Homo sapiens) (UniProt Q02297). Description: small molecules binding neuregulin-1 protein – biochemical, small-molecule microarray, fluorescence 635/667, psychiatric disease protein project, primary screen (AID 1075).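 Further: score combines 667 nm spot fluorescence with signal to noise.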 Conditions: NRG1 binding, 635 nm fluorescence, higher = more signal.
Assay [7] concerns Neuregulin-1 EGF-like domain. Description: small molecules binding NRG1 EGF domain – biochemical, small-molecule microarray, 635 nm fluorescence, primary screen (AID 1081).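 Further: binding of the protein to compounds printed on small-molecule microarray slides.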 Conditions: higher = more signal.
Assay [8] is described as follows: FRG1 expression reporter modulators in myotubes – cell-based, C2C12 myotubes, firefly/Renilla luciferase, luminescence, FRG1 inhibition for FSHD, primary screen (AID 1084). Conditions: FRG1 promoter luciferase, higher = more signal, called active from +8 up or from −8 down.
A short description of assay [9]: small molecules captured by biotinylated probe aFST – biochemical, small-molecule microarray, fluorescence 635/667, stem cell growth factor project, primary screen (AID 1086).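 Further: score merges 667 nm fluorescence with signal-to-noise of each printed compound spot.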 Conditions: higher = more signal.
A short description of assay [10]: binders of probe aHhip on microarray, primary screen, stem cell growth factor project, biochemical, small-molecule microarray, fluorescence 635/667 (AID 1087).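 Further: score merges spot fluorescence at 667nm with spot signal to noise ratio.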 Conditions: higher = more signal.
Assay [11] deals with PRMT1 (protein arginine N-methyltransferase 1). Description: small molecules binding arginine methyltransferase PRMT1 – biochemical, small-molecule microarray, 635 nm fluorescence, primary screen (AID 1088).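 Further: binding of Prmt1 protein to compounds spotted on small-molecule microarray slides.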 Conditions: higher = more signal.
Assay [12] is described as follows: growth effects on S. cerevisiae YJM789 – YJM789 clinical isolate, OD600, 24 h, basal, primary screen (AID 1089).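 Further: growth of clinical yeast isolate S. cerevisiae YJM 789 seeded 1000 cells per well; test concentration not given here.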 Conditions: higher = more signal, called active from +8 up or from −8 down.
Assay [13] is described as follows: S. pombe growth modifiers, basal conditions – strain 972, OD600, 24 h, no modulator, primary screen (AID 1090).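 Further: basal condition with compound alone and no growth modifier present; test concentration not given here.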 Conditions: S. pombe 972 growth, higher = more signal, called active from +8 up or from −8 down.
Assay [14] can be described thus: budding yeast growth modifiers under rapamycin – strain BY4716, OD600, 96 h, primary screen (AID 1091). Further: test concentration not given here. Conditions: S. cerevisiae BY4716 + rapamycin, higher = more signal, called active from +8 up or from −8 down.
The target in assay [15] is Torsin-1A-interacting protein 2 (Homo sapiens) (UniProt Q8NFQ8). Description: small molecules binding lysate-expressed LULL1 – cell lysate, human LULL1 lysate, 635/667 nm fluorescence, primary screen (AID 1092).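 Further: probe is lysate of COS7 cells overexpressing human LULL1; score merges per-feature 667 nm fluorescence with signal-to-noise.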 Conditions: small-molecule microarray, hLULL1 lysate binding, 635 nm fluorescence; higher = more signal.
Assay [16] in a line: optical density change of DRC41 E. coli – strain DRC41, OD650, 24 h, E. coli filamentation project, primary screen (AID 1093).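 Further: MC1000 strain lacking acrAB efflux and sulA so SOS filamentation is blocked; test concentration not given here.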 Conditions: E. coli DRC41 growth, higher = more signal, called active from +8 up or from −8 down.
A short description of assay [17]: probe aLefty2 binding to arrayed compounds – biochemical, biotinylated probe, 635/667 nm fluorescence, primary screen (AID 1094).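 Further: score merges spot fluorescence near 667 nm with spot signal-to-noise ratio.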 Conditions: small-molecule microarray, higher = more signal.
Assay [18] concerns Noggin (protein binding on small-molecule microarray). Description: small molecules binding Noggin protein – biochemical, 635/667 nm fluorescence, primary screen (AID 1095).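 Further: score merges 667 nm feature fluorescence with signal to noise over triplicate slides.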 Conditions: 635 nm fluorescence, higher = more signal.
Assay [19] concerns the target Neurogenic locus notch homolog protein 3 (Homo sapiens) (UniProt Q9UM47). Description: small molecules binding NOTCH3 protein – biochemical, 635/667 nm fluorescence, primary screen (AID 1096). Conditions: small-molecule microarray, 635 nm fluorescence, higher = more signal.
Assay [20] is described as follows: probe aEGFR binding to arrayed compounds – biochemical, biotinylated probe, 635/667 nm fluorescence, primary screen (AID 1097).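 Further: probe is a biotinylated anti-EGFR antibody binding compounds printed on slides; score combines fluorescence near 667 nm and signal to noise of each spot.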 Conditions: small-molecule microarray, higher = more signal.

Active and inactive are the calls of the source.

Neurogenic locus notch homolog protein 3 (Homo sapiens), sequence (Q9UM47 whole entry, looked up): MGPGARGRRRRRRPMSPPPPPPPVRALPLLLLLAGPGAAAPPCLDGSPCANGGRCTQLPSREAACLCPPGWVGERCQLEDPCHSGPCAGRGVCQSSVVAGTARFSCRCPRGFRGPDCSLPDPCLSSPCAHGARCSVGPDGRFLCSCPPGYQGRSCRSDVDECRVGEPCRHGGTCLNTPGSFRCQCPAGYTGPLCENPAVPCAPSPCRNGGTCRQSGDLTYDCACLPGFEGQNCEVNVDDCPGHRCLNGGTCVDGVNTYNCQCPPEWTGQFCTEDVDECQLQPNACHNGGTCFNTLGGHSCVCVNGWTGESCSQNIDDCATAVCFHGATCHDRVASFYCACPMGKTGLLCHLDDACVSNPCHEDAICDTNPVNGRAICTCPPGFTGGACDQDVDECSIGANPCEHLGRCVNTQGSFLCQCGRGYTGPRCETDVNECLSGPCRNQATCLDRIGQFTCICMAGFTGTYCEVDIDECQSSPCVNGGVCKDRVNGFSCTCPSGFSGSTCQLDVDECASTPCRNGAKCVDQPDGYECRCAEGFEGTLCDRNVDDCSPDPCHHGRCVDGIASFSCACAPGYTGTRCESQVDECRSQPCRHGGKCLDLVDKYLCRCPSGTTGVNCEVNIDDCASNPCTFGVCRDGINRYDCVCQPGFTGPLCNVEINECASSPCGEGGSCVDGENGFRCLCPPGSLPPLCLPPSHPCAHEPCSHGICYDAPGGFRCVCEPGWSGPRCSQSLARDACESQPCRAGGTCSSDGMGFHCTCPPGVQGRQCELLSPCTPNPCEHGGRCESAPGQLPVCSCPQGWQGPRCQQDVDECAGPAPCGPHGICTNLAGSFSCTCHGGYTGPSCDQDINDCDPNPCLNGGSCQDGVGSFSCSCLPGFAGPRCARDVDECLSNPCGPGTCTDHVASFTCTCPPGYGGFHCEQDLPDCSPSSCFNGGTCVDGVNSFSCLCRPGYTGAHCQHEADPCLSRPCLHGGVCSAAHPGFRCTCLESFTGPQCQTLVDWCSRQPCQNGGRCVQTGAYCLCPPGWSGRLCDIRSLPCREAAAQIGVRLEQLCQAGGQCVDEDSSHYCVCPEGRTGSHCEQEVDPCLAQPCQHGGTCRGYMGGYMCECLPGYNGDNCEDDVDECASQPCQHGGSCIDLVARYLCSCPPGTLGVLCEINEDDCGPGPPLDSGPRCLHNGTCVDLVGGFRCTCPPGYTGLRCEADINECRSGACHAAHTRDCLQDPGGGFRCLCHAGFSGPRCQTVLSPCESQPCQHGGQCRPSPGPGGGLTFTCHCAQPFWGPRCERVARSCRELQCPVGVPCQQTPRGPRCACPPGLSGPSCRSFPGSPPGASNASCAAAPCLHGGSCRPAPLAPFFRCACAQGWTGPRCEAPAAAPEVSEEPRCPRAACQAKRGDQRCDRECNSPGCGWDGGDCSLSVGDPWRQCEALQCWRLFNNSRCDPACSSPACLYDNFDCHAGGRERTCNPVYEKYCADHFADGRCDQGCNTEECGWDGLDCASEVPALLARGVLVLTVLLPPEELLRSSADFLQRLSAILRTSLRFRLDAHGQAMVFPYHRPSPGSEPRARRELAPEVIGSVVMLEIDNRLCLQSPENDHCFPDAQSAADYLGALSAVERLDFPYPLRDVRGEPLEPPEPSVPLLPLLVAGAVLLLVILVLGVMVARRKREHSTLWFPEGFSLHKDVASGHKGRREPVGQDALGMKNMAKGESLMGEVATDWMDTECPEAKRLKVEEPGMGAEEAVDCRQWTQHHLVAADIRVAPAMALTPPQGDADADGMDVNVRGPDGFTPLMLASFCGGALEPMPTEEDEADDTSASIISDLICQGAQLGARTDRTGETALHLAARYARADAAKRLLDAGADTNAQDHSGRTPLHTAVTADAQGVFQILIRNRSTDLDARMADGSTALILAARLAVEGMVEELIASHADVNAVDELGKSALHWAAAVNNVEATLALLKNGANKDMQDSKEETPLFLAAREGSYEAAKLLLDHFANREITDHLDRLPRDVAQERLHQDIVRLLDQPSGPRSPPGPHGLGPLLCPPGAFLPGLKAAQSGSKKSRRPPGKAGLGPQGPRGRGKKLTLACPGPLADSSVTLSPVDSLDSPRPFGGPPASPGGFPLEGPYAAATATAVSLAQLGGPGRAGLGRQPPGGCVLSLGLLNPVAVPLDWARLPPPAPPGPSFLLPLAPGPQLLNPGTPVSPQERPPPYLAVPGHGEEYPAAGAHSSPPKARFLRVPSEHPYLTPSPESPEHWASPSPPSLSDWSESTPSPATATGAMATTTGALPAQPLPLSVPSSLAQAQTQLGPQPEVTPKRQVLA
Pro-neuregulin-1, membrane-bound isoform (Homo sapiens), sequence (Q02297 whole entry, looked up, the tested form may be a part, canonical isoform): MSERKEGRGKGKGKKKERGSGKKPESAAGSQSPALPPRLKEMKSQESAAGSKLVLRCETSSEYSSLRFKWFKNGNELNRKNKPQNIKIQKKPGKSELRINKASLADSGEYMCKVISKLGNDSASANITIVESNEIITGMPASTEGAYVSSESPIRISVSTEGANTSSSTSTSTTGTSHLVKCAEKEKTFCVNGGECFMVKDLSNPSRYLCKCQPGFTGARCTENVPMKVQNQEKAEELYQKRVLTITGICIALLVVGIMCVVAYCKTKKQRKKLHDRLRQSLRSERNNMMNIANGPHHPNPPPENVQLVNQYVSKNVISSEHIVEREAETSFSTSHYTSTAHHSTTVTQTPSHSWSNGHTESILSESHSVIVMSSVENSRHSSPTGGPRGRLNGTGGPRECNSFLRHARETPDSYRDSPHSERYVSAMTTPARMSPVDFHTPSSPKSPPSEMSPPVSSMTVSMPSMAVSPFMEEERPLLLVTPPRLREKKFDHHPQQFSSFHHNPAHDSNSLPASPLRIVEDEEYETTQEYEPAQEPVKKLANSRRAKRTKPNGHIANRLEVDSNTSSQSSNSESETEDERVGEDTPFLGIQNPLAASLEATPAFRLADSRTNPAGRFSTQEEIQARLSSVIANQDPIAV
Torsin-1A-interacting protein 2 (Homo sapiens), sequence (Q8NFQ8 whole entry, looked up): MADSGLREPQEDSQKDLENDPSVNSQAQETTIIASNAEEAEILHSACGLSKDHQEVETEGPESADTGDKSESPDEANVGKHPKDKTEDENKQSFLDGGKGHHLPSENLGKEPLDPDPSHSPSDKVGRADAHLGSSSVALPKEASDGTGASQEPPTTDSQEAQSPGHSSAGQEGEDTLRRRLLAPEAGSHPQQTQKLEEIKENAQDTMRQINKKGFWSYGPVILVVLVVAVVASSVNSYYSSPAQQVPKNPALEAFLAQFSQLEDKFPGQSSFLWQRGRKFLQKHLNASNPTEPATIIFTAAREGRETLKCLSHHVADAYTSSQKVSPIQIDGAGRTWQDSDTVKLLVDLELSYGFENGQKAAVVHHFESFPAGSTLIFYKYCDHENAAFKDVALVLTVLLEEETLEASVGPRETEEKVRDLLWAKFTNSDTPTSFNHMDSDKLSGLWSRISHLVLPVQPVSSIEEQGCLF

With `NC(=O)[C@@H]1[C@H]2C(=O)O[C@H](c3ccccc3)[C@H](c3ccccc3)N2[C@H](c2ccc(O)cc2)[C@@]12C(=O)Nc1ccccc12`, the composite z-score in assay [1] was 0.241; in [2] it was -0.933; in [3], -0.179; in assay [4] it was 0.0547; in assay [5], -0.985; in assay [6] it was 2.01. Besides, the composite z-score in assay [7] was 0.476; in assay [9] it was -0.114; in assay [10] it was -0.314; in assay [11] it was 1.41; in [15] it was 3.53; in assay [17], -0.107. The composite z-score is -0.952 in assay [18], 0.118 in assay [19] and -0.289 in [20]. The z-score was 0.308 (inactive) in assay [8]; 0.0549 (inactive) in assay [12]; -1.41 (inactive) in assay [13]; 0.386 (inactive) in assay [14]; 1.11 (inactive) in assay [16].
For the compound `COc1cccc(-c2cccc(=O)o2)c1`, the composite z-score in [1] was 0.782; in assay [2], -0.387; in assay [3], 0.338; in [4] it was 0.143; in [5], 0.0405; in assay [6] it was 0.851. Besides, the composite z-score is 0.322 in assay [7]; 0.807 in [9]; -0.236 in [10]; 0.274 in assay [11]; -0.33 in [15]; 0.716 in [17]. Further, the composite z-score is 0.335 in [18], -0.476 in [19] and 0.08 in assay [20]. Besides, the z-score in assay [8] is 5.22 (inactive); in assay [12], -1.24 (inactive); in assay [13], -3.46 (inactive); in [14] it was 1.42 (inactive); in [16], 0.696 (inactive).
Take `Cc1ccc(S[C@]2(C(=O)NCCCN(C)C)CC(=O)N(Cc3cc(C(F)(F)F)cc(C(F)(F)F)c3)[C@@H]2c2ccc(CO)cc2I)cc1`: the composite z-score in [1] is 0.746; in [2], 0.0752; in [3], -0.0894; in assay [4] it was -0.21; in assay [5], -1.21; in [6] it was 2.07. The composite z-score in [7] is 0.634; in [9], -0.191; in [10], -0.0994; in assay [11], -0.371; in assay [15], 1.77; in assay [17], 0.269. In addition, the composite z-score in assay [18] was -1.64; in assay [19], -0.937; in assay [20], -0.0246. For the same compound, the z-score was 0.452 (inactive) in assay [8]; -1.17 (inactive) in assay [12]; -3.06 (inactive) in [13]; 1.03 (inactive) in [14]; 0.888 (inactive) in [16].
On to `C=C(COC)/C(=C/C[C@H](OC(C)=O)c1ccc(CO)o1)c1cc(C(=O)OC)ccc1OC`, for which the composite z-score in assay [1] was -0.113; in assay [2], 0.183; in [3], -0.129; in [4] it was 0.779; in [5], -0.925; in assay [6] it was 0.0136. Also, the composite z-score in assay [7] was 0.7; in assay [9], -0.0787; in assay [10], 0.0749; in assay [11], 0.404; in [15], 1.67; in [17] it was -0.142. Besides, the composite z-score was 0.493 in [18], 0.217 in assay [19] and -0.284 in assay [20]. In addition, the z-score in [8] was 0.0728 (inactive); in [12], 0.517 (inactive); in assay [13], -0.131 (inactive); in assay [14], 0.0604 (inactive); in assay [16], 0.796 (inactive).
With `Cc1ccc(S[C@]2(C(=O)O)CC(=O)N(C(C)C)[C@@H]2c2ccc(CO)cc2I)cc1`, the composite z-score in assay [1] was 1.83; in assay [2] it was 1.16; in assay [3], 0.0477; in [4], -0.0395; in [5] it was 0.175; in [6] it was 1.89. The composite z-score in [7] was 1.16; in assay [9] it was 1.33; in assay [10], -0.148; in assay [11] it was 1.55; in assay [15], 2.21; in [17], 0.122. Further, the results for the composite z-score in assay [18], in assay [19] and in [20] were -0.0137, 0.271 and 0.0255, respectively. For the same compound, the z-score is -0.974 (inactive) in [8]; -2.31 (inactive) in assay [12]; -2.85 (inactive) in assay [13]; 1.55 (inactive) in [14]; 3.25 (inactive) in assay [16].
As to `COC(=O)C(CC#Cc1ccc2c(c1)[C@]1(C(=O)N2)[C@H](c2ccc(OCCO)cc2)N2[C@H](c3ccccc3)[C@H](c3ccccc3)OC(=O)[C@H]2[C@@H]1C(=O)N1CCc2cc(OC)c(OC)cc2C1)C(=O)OC`, the composite z-score in assay [1] is 0.931; in [2], 0.802; in assay [3], 0.119; in [4] it was 1.05; in [5] it was 1.42; in [6] it was 1.07. Also, the composite z-score in assay [7] was 1.25; in assay [9] it was 1.6; in assay [10], 0.876; in assay [11], 1.57; in [15], 3.34; in assay [17], 0.365. Moreover, the composite z-score in assay [18] was -1.11; in [19], 1.07; in assay [20], 0.169. For the same compound, the z-score in assay [8] was 2.24 (inactive); in assay [12], 2.12 (inactive); in assay [13], 1.74 (inactive); in assay [14], 5.14 (inactive); in assay [16], 0.49 (inactive).
Turning to `Cc1ccc(N2C(=O)c3ccccc3[C@@H](C(=O)NC3CC3)[C@@H]2c2ccc(CO)cc2)nc1`, the composite z-score in assay [1] was 1.17; in assay [2], -0.78; in [3], -0.149; in [4] it was -1.26; in [5], -1.63; in assay [6], -1.14. The composite z-score in [7] was 0.058; in [9], -0.479; in assay [10], -0.134; in assay [11], -1.57; in [15], 2.35; in assay [17], 0.297. Besides, the values for the composite z-score in assay [18], in assay [19] and in assay [20] were -0.912, -1.44 and -0.281, respectively. The z-score in assay [8] was 0.554 (inactive); in assay [12] it was -1.31 (inactive); in assay [13], -0.916 (inactive); in [14] it was -0.486 (inactive); in assay [16], 0.387 (inactive).
Consider `COC(=O)[C@@]1(Cc2ccc(OC)cc2)[C@H]2c3cc(C(=O)N4CCCC4)n(Cc4ccc(C)c(F)c4F)c3C[C@H]2CN1C(=O)c1ccccc1`, for which the composite z-score in assay [1] was 0.77; in [2] it was -0.5; in assay [3], 0.176; in assay [4] it was 0.78; in [5], 1.77; in assay [6], 1.65. Also, the composite z-score came out at 1.31 in [7]; 1.78 in assay [9]; 2.12 in assay [10]; 0.998 in assay [11]; 3.52 in assay [15]; 0.505 in assay [17]. Besides, the composite z-score in assay [18] was 0.214; in assay [19], 1.04; in assay [20] it was 0.178. The z-score in [8] was 0.352 (inactive); in assay [12] it was 0.57 (inactive); in assay [13], 1.48 (inactive); in assay [14], 1.57 (inactive); in [16], 0.107 (inactive).
As for `CCOC(=O)C1=C[C@@H](C(C)(C)C)N(S(=O)(=O)c2ccc(C)cc2)[C@H]1c1ccc(F)cc1`, the composite z-score is -0.272 in assay [1]; 0.59 in assay [2]; 0.0434 in assay [3]; 0.619 in assay [4]; 1.59 in assay [5]; -0.11 in assay [6]. For the same compound, the composite z-score is 0.69 in assay [7]; 1.05 in [9]; -0.0324 in assay [10]; 1.5 in [11]; 3.07 in assay [15]; -0.0341 in [17]. Further, the composite z-score in [18] was 0.989; in [19], 1.07; in [20] it was -0.0004. For the same compound, the z-score was -0.705 (inactive) in assay [8]; 0.518 (inactive) in assay [12]; 1.95 (inactive) in assay [13]; 1.92 (inactive) in assay [14]; -1.02 (inactive) in [16].
